From PubChem BioAssay (NCI)
The panel holds about 83,000 compounds, 20% with a hit somewhere; the sample as a whole holds those more often.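 Interpretation: 100, growth as untreated; towards 0, rising growth inhibition; 0, no net growth; 0 to -100, cell death. Compounds scoring below 10 were considered active.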 Activity calls are given as the source filed them.

Assays:
Assay in all cases: NCI-60 one-dose screen, 48 h (100 = growth as untreated, 0 = no growth, -100 = all killed)
Conditions in all cases: 10 µM unless noted
SK-MEL-2 melanoma = test system: SK-MEL-2 melanoma
EKVX NSCLC = test system: EKVX NSCLC
SN12C renal = test system: SN12C renal
UO-31 renal = test system: UO-31 renal
ACHN renal = test system: ACHN renal
CAKI-1 renal = test system: CAKI-1 renal
A498 renal = test system: A498 renal
CCRF-CEM leukemia = test system: CCRF-CEM leukemia
MOLT-4 leukemia = test system: MOLT-4 leukemia
TK-10 renal = test system: TK-10 renal

Measured: growth

CCSc1nc(-c2cccs2)n2nc(-c3ccco3)cc2n1
inactive: SK-MEL-2 melanoma 105% | EKVX NSCLC 81.3% | SN12C renal 89.7% | UO-31 renal 79.7% | ACHN renal 94.1% | CAKI-1 renal 86.3% | A498 renal 94.4% | CCRF-CEM leukemia 88.7% | MOLT-4 leukemia 115%

Cc1ccc(/C=C/C(=O)c2ccc(F)cc2)s1
active: CCRF-CEM leukemia 8.11%
inactive: SK-MEL-2 melanoma 85.8% | EKVX NSCLC 81.1% | SN12C renal 71.7% | UO-31 renal 57.6% | ACHN renal 83% | CAKI-1 renal 78.6% | A498 renal 70.1% | MOLT-4 leukemia 11.6%

COc1cnc2c(c1)C(=O)c1c-2n(CCCNC(C)C)c(=O)c2cc(F)ccc12
active: SK-MEL-2 melanoma -5.42% | EKVX NSCLC -20.8% | SN12C renal -4.41% | UO-31 renal -89.9% | ACHN renal -69.4% | A498 renal -89% | CCRF-CEM leukemia -1.1% | MOLT-4 leukemia -22.9%

O=CN1N=C(c2ccc(Nc3ccnc4cc(Cl)ccc34)cc2)CC1c1ccc(Cl)cc1 (stereo unspecified)
active: CCRF-CEM leukemia 6.48% | MOLT-4 leukemia 7.23%
inactive: SK-MEL-2 melanoma 52.1% | EKVX NSCLC 40.5% | SN12C renal 36.1% | UO-31 renal 20.6% | ACHN renal 27.9% | CAKI-1 renal 39.4% | A498 renal 34.6%

Cc1ccc(/C=C(/C#N)n2nnc3ncccc32)cc1
active: SN12C renal 8.6% | ACHN renal 0.614% | A498 renal -7.36% | CCRF-CEM leukemia 9.57%
inactive: SK-MEL-2 melanoma 17.1% | EKVX NSCLC 24.8% | UO-31 renal 24.3% | MOLT-4 leukemia 11.8%

CCSc1nc(-c2ccc(F)cc2)c(C#N)c(=O)[nH]1
inactive: SK-MEL-2 melanoma 96.3% | EKVX NSCLC 105% | SN12C renal 96.2% | UO-31 renal 125% | ACHN renal 97.1% | CAKI-1 renal 98.7% | A498 renal 112% | CCRF-CEM leukemia 102% | MOLT-4 leukemia 124%

COc1ccc(-c2cc(-c3nnc(SCC(=O)Nc4ccc(C(C)=O)cc4)n3-c3ccccc3)c3ccccc3n2)cc1OC
inactive: SK-MEL-2 melanoma 97.9% | EKVX NSCLC 97.7% | SN12C renal 110% | UO-31 renal 85.3% | ACHN renal 108% | A498 renal 114% | CCRF-CEM leukemia 104% | MOLT-4 leukemia 107%

CC(C)CC1NC(=O)C(CCCN)NC(=O)C(C(C)C)NC(=O)C2CCCN2C(=O)C(Cc2ccccc2)NC(=O)C(CC(C)C)NC(=O)C(CCCN)NC(=O)C(C(C)C)NC(=O)C2CCCN2C(=O)C(Cc2ccccc2)NC1=O (stereo unspecified)
active: SK-MEL-2 melanoma -94% | EKVX NSCLC -87.3% | SN12C renal -82.2% | UO-31 renal -20% | ACHN renal -19.8% | CAKI-1 renal -14.8% | A498 renal -70.1% | CCRF-CEM leukemia -59.3% | MOLT-4 leukemia -51.3%

COc1cnc2c(c1)C(=O)c1c-2n(CCCN2CCNCC2)c(=O)c2cc(F)ccc12
active: SK-MEL-2 melanoma -17.1% | SN12C renal 7.67% | UO-31 renal -50.1% | ACHN renal -78.1% | A498 renal -25.7% | CCRF-CEM leukemia -1.3% | MOLT-4 leukemia -16.2%
inactive: EKVX NSCLC 18.7%

COc1cnc2c(c1)C(=O)c1c-2n(CCCN2CCOCC2)c(=O)c2cc(F)ccc12
inactive: SK-MEL-2 melanoma 21.4% | EKVX NSCLC 17.7% | SN12C renal 12.4%
active: UO-31 renal -47.2% | ACHN renal -66.9% | A498 renal -24% | CCRF-CEM leukemia 1.77% | MOLT-4 leukemia -18.5%

NS(=O)(=O)c1cc2c(cc1Cl)NC=NS2(=O)=O
inactive: SK-MEL-2 melanoma 103% | EKVX NSCLC 107% | SN12C renal 100% | UO-31 renal 82.1% | ACHN renal 98.9% | CAKI-1 renal 96.3% | A498 renal 110% | CCRF-CEM leukemia 97.6% | MOLT-4 leukemia 103%

COc1cnc2c(c1)C(=O)c1c-2n(CCCN2CCC(O)CC2)c(=O)c2cc(F)ccc12
active: SK-MEL-2 melanoma 3.49% | EKVX NSCLC 2.5% | SN12C renal 9.71% | UO-31 renal -89.4% | ACHN renal -58% | A498 renal -87.9% | CCRF-CEM leukemia -2.05% | MOLT-4 leukemia -19.2%

COc1ccc(C2CC(c3ccc(Nc4ccnc5cc(Cl)ccc45)cc3)=NN2C(C)=O)cc1 (stereo unspecified)
inactive: SK-MEL-2 melanoma 107% | EKVX NSCLC 55.7% | SN12C renal 76.1% | UO-31 renal 64.7% | ACHN renal 54.8% | CAKI-1 renal 73.2% | A498 renal 56.1% | CCRF-CEM leukemia 47.2% | MOLT-4 leukemia 40.8%

Nc1ccn(C2O[C@H](CO)[C@@H](O)[C@@H]2O)c(=O)n1 (stereo partly specified)
active: UO-31 renal 1.02% | ACHN renal 0.769% | CCRF-CEM leukemia 6.02%
inactive: SK-MEL-2 melanoma 88.3% | EKVX NSCLC 91.8% | SN12C renal 37.1% | CAKI-1 renal 12.4% | A498 renal 66.8% | MOLT-4 leukemia 13.6%

c1ccc2nc(Cn3c[n+](Cc4ccc5ccccc5n4)c4ccccc43)ccc2c1
inactive: SK-MEL-2 melanoma 28.9% | EKVX NSCLC 74.7% | SN12C renal 22.7% | UO-31 renal 79.5% | ACHN renal 103% | A498 renal 51.1% | CCRF-CEM leukemia 34.9% | MOLT-4 leukemia 31.9%

CCOC(=O)/C=C1/SC(=Nc2ccc(C#N)cc2)N(Cc2ccco2)C1=O
active: ACHN renal -78.6% | CCRF-CEM leukemia 0.581% | MOLT-4 leukemia -6.94%
inactive: SK-MEL-2 melanoma 78.5% | EKVX NSCLC 74% | SN12C renal 52.5% | UO-31 renal 31.6% | A498 renal 87%

CC(=O)N1N=C(c2ccc(Nc3ccnc4cc(Cl)ccc34)cc2)CC1c1ccc(Cl)cc1 (stereo unspecified)
inactive: SK-MEL-2 melanoma 54.1% | EKVX NSCLC 36.4% | SN12C renal 61.9% | UO-31 renal 24.1% | ACHN renal 34.1% | CAKI-1 renal 44.7% | A498 renal 43.9% | CCRF-CEM leukemia 31% | MOLT-4 leukemia 34.2%

C[C@H]1O[C@@H](O[C@H]2[C@@H](O)C[C@H](O[C@H]3[C@@H](O)C[C@H](O[C@H]4CC[C@]5(C)C6CC[C@]7(C)[C@@H](C8=CC(=O)OC8)CC[C@]7(O)C6CC[C@@H]5C4)O[C@@H]3C)O[C@@H]2C)C[C@H](O)[C@@H]1O (stereo partly specified)
active: SK-MEL-2 melanoma -68.5% | EKVX NSCLC -98.4% | SN12C renal -52.4% | UO-31 renal -90.4% | ACHN renal -68% | CAKI-1 renal -92.6% | A498 renal -28.5% | CCRF-CEM leukemia -58.6% | MOLT-4 leukemia -36.9%

C[C@]12CCC(=O)C=C1CCC1C2[C@@H](O)C[C@@]2(C)C1CC[C@]2(O)C(=O)COC(=O)CCC(=O)O (stereo partly specified)
inactive: SK-MEL-2 melanoma 123% | EKVX NSCLC 78.7% | SN12C renal 57.2% | UO-31 renal 84.1% | ACHN renal 102% | CAKI-1 renal 81.1% | A498 renal 118% | CCRF-CEM leukemia 64.9% | MOLT-4 leukemia 115%

Nc1ccccc1C#Cc1ccccc1C#Cc1ccc(OCCCCCCOc2ccc(C#Cc3ccccc3C#Cc3ccccc3N)cc2)cc1
inactive: SK-MEL-2 melanoma 103% | EKVX NSCLC 89.3% | SN12C renal 99.4% | TK-10 renal 141% | ACHN renal 102% | CAKI-1 renal 91.6% | A498 renal 116% | MOLT-4 leukemia 103%
active: CCRF-CEM leukemia -59.7%

COc1cc(/C=C/C(=O)c2c(C)n([O-])c3ccccc3[n+]2=O)cc(OC)c1OC
inactive: SK-MEL-2 melanoma 36.8% | EKVX NSCLC 35.5% | SN12C renal 54.6% | TK-10 renal 87.9% | ACHN renal 76.6% | CAKI-1 renal 26.3% | A498 renal 69.7%
active: CCRF-CEM leukemia -51.2% | MOLT-4 leukemia -64.5%

N#Cc1ccccc1C#Cc1ccccc1C#Cc1ccc(OCCCCCCOc2ccc(C#Cc3ccccc3C#Cc3ccccc3C#N)cc2)cc1
inactive: SK-MEL-2 melanoma 98.3% | EKVX NSCLC 111% | SN12C renal 104% | TK-10 renal 147% | ACHN renal 109% | CAKI-1 renal 116% | A498 renal 113% | MOLT-4 leukemia 103%
active: CCRF-CEM leukemia 3.16%

COc1cc(/C=C/C(=O)C(C(=O)/C=C/c2ccc(OC(=O)CCNC34CC5CC(CC(C5)C3)C4)c(OC)c2)C(=O)CCNC23CC4CC(CC(C4)C2)C3)ccc1OC(=O)CCNC12CC3CC(CC(C3)C1)C2 (stereo unspecified)
inactive: EKVX NSCLC 19.6% | TK-10 renal 44.2% | CAKI-1 renal 18.6% | A498 renal 59.3%
active: SK-MEL-2 melanoma 7.68% | SN12C renal 5.02% | ACHN renal 6.38% | CCRF-CEM leukemia -36.4% | MOLT-4 leukemia -20.4%

COc1cc(/C=C/C(=O)CC(=O)/C=C/c2ccc(OC(=O)C3C4CC5CC(C4)CC3C5)c(OC)c2)ccc1OC(=O)C1C2CC3CC(C2)CC1C3 (stereo unspecified)
inactive: SK-MEL-2 melanoma 93.1% | EKVX NSCLC 109% | SN12C renal 108% | TK-10 renal 96.9% | ACHN renal 144% | CAKI-1 renal 99.6% | A498 renal 109% | CCRF-CEM leukemia 89.8% | MOLT-4 leukemia 103%

Cc1csc(C#Cc2cncc(O)c2)n1
inactive: SK-MEL-2 melanoma 108% | EKVX NSCLC 110% | SN12C renal 102% | TK-10 renal 121% | ACHN renal 117% | CAKI-1 renal 93.8% | A498 renal 103% | MOLT-4 leukemia 105%
active: CCRF-CEM leukemia -8.24%

CCOc1cc(/C=C/C(=O)CC(=O)/C=C/c2ccc(OC(=O)CNc3nc4ccc(OC)cc4s3)c(OCC)c2)ccc1OC(=O)CNc1nc2ccc(OC)cc2s1
active: CCRF-CEM leukemia 4.63% | MOLT-4 leukemia 4.13%
inactive: SK-MEL-2 melanoma 59.1% | EKVX NSCLC 41.7% | SN12C renal 59% | TK-10 renal 60.5% | ACHN renal 69.4% | CAKI-1 renal 75.9% | A498 renal 91.6%

[N-]=[N+]=NCc1cccc(/C(O)=C/C(=O)C(=O)O)c1
inactive: SK-MEL-2 melanoma 72.8% | EKVX NSCLC 120% | SN12C renal 90.4% | TK-10 renal 107% | ACHN renal 107% | CAKI-1 renal 131% | A498 renal 108% | CCRF-CEM leukemia 75.2%
active: MOLT-4 leukemia -100%

CCNCCCn1c2c(c3ccc(F)cc3c1=O)C(=O)c1cc(OC)cnc1-2
active: SK-MEL-2 melanoma -3.1% | EKVX NSCLC -14.4% | SN12C renal 1.58% | UO-31 renal -90.7% | ACHN renal -47.5% | A498 renal -91.2% | CCRF-CEM leukemia 1.07% | MOLT-4 leukemia -15.6%

CC[C@H]1CN2CCc3cc(OC)c(OC)cc3C2C[C@@H]1CC1NCCc2cc(OC)c(OC)cc21 (stereo partly specified)
active: SK-MEL-2 melanoma -70.5% | EKVX NSCLC -27.4% | SN12C renal -13.1% | UO-31 renal -37.9% | CAKI-1 renal -34.3% | A498 renal -49.9% | CCRF-CEM leukemia -18% | MOLT-4 leukemia -13.1%
